Measurements published in PubChem BioAssay AID1508600 (Functional Genomics Laboratory (NCATS/FGL), 2020).
The campaign covered roughly 53,000 sequences. About 3,700 (7%) were called active. The entries come from a sample that favours actives as a whole. Unmarked numbers belong to inactive results.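 How the source made its calls: active means gene knockdowns whose robust z-score for IL-1 alpha signal is at least 2 or at most -2, so actives lie on both sides; inactive means the rest.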

Assay: Components of the Cytosolic LPS Sensing Pathway: Gene Identification via Genome-wide siRNA Screen;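 further: robust z of the log signal after scaling to non-targeting control siRNA wells of the plate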
Conditions: RAW264.7 macrophages, IL-1a HTRF, actives lie on both sides, screened at 100 nM (by protocol), cells primed 5 h with Pam3CSK4 first
Summary of the method: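 Read-out: IL-1a HTRF on supernatant, divided by plate negative-control median ×100, log-transformed and converted to robust z-score. Cells were RAW264.7 given 100 nM siRNA, Pam3CSK4-primed 5 hours, then LipidA-transfected 24 hour.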

Sequence	z-score
GGAACUUGGUAUUUAGAUCTT against Rhot2	0.295
GGUCAUACAUGUGAAGACATT against Tsr2	2.01 (active)
GCAGAUCAGUUGGUACAAGTT against Acss3	0.0616
CCAACAUCUAGAGAGUCUGTT against Olfr1031	-1.36
GCUGAUUUCUCAAACAUGATT against Serpinb10	-0.489
GGCAGAGCCAGGAUGUCUUTT against Msmb	-1.2
GGAUUGGGUUACAUACAGATT against Scgb2b2	-0.0731
GCAGGAAGCCCAGUAAAGUTT against Figla	0.44
GGUUCACGAGCUAAGCUGUTT against Sec23b	-1.07
GGCGAAUUGUAUUUGAAAGTT against Lactb	0.686
GCUUAAUUUCAUUUCAAGGTT against B3gnt5	0.496
GGUGAAAGUACUGAGGAAGTT against Rlim	2.45 (active)
GGAAAAGCUUUUGUUCCCATT against Tfb1m	2.58 (active)
GGAUCAGCAACAGUCUCCATT against 1700029M20Rik	-2.01 (active)
CCUUGGAUGUAUUCAUAUATT against Prkar2a	0.255
GGCUCAACCAAGAAAGGCUTT against 4930591A17Rik	-1.28
GGUGAUACGUAUUUUUUAGTT against Pan3	-1.09
CGACAAGGAGACCUACAAATT against Itm2b	0.615
GCGUGAGGAUGUAGACUACTT against Mmp12	0.699
CCGUCGUCCUAGAAAAACCTT against Nsun7	-1.18
GGGUAAGAGUUACAGAAUATT against Serpinb8	-0.0947
GGAAGUCAAGCAAAAGUUUTT against Hsd17b7	-0.516

Sequence	z-score
GGAUCUGACACACAUGAUCTT against Med16	2.3 (active)
GGAGAAGUAAAACUCGAAGTT against Rwdd2a	0.276
GGAGUAUGUCCAUUGUCACTT against Vmn1r230	-2.54 (active)
CCUUGACCUUAAUGUCUUCTT against Fgf23	2.05 (active)
GGAUCUGGUGACAAACGUATT against Cabyr	2.04 (active)
CCUUAGGCAUGGUCUGGACTT against Gal3st2	0.897
GGUGCUUGGGAAUUUUGAUTT against Gpsm2	2.31 (active)
GGGUUAUGAAGAGAAACUUTT against Gatad2b	0.236
GCAGUCGAUGUCAAGGUUATT against Plekhf2	0.473
GGUGGAAUUCAUUUUGACATT against Dnajb6	-0.42
GCUUUAUGGAUCUACCAAATT against Fbxl3	1.81
GGGAACAUGUUUUACUCUUTT against Zfp521	1.63
GUCAAAGAGUUUCAGCAUCTT against Foxl1	0.664
GGUCUACCAUGACACACGUTT against Prrg2	0.519
GGGCAUGGAACAAGAUGUCTT against Nckipsd	-2.43 (active)
GGUCUAUGUACUGUCCUGATT against Otop2	0.0413
GCUAAACUCGCUCAAUCUGTT against Cd14	0.537
GGACAACCGAAGUUUUAAUTT against E130308A19Rik	0.0435
GCUGUGAAUUCCAAAUGCGTT against Myh4	3.33 (active)
GGCACAUGGAGUGGACAAGTT against Blvrb	3.2 (active)
GCACAAGACUAACAAUACGTT against Sptbn2	-1.26
GGAAGCACAUAGAAGCCAATT against Defb11	-0.504

Sequence	z-score
GGAAGAUGGGCAAGAUGAUTT against Sash3	-0.183
GCCAUCACGAGCUAAAACCTT against Smad5	-1.91
CCUGCUCUUCGUUAUCUUGTT against Olfr552	1.59
GGACCUAAGCAGAAAACUGTT against Meis3	0.789
GGAGCUUUGAAGAGACUGGTT against Olfr117	-2.32 (active)
GGGCAGAAACAAAAGGUUATT against Tmlhe	0.917
CCAAAUGAGGCUACCACAATT against Socs7	-0.0785
CCAUCCAUAUGAACUAUGATT against Slc30a4	-1.5
GGUGGUAGAACUGUUAAAATT against Klc2	0.311
GGGCCAAAUAGCUAUGCAGTT against Aldoc	-0.309
GGAGGCACAGAGAUUGAAGTT against Sry	0.247
GCAGUAGAUCCUGAUUUUGTT against Cdh12	-0.382
CCUUUGUCCGGUCCAUUCCTT against Hk1	-0.654
GCAUACGAUAUCACCAUAUTT against Dsg1a	0.173
GGCCAUGGAAAAAUCUCAGTT against Dtna	0.557
GGAAAUGCCAUCGUCAUUUTT against Gpr1	2.66 (active)
GGCAUGAAUCAGUCUAUGGTT against Olfr1308	0.656
GGCUUUCCUUACCAUAUAUTT against Trim7	-0.675
GGAGCUGGAGACUAAAGCUTT against Slc29a2	-0.478
CGAAACACCAGAUGUAUUCTT against Gck	-0.551
GCAAAAGGAAACGAUCUCATT against Fbxo43	-0.302
GGAAGUGGCCUUAAAGUAUTT against Arhgef37	-1.67

Sequence	z-score
GGAUACCAUUGUGGUCGCATT against Hck	-0.406
GGUGAAGCGAAUUCUCUACTT against Upb1	-0.362
GGAAAUGUUGAAUCUUGCUTT against Mfsd4a	0.0725
GGACUAGCGGACAUGGAUCTT against Ndc80	1.02
GGUAAAAACUUUCCUUUAGTT against Prph2	1.48
GCCGUUUUAUGUGGCAGAATT against Slc35d3	0.141
GCCACUCGGAGAUUUUUCATT against Slc15a4	-0.6
GCACCUGAUUAAGUUGCAUTT against Med15	-2.11 (active)
GGUAUUGGGCCAUUGGUUGTT against Mapkapk3	0.705
GGCGAAAGUAAGACAAAGUTT against Ric8a	0.708
GGAUUUCAAAAACCACGUGTT against Snx1	1.14
CCGGUUACCAAUUGAUAAATT against Smc3	-1.15
GCUCUGAUGGUCUACUGCUTT against Rgs3	-0.347
GCAUCAGUAGAAACCCACATT against Tmigd3	0.872
GGCUUUCAUUCUGCAGCUATT against Olfr1089	-2.13 (active)
GCAAACUCCAGCUCAACGATT against Galnt4	-1.19
GGUAAAGCAAGAGAGUAUUTT against Hccs	-0.629
GGGUACCUCGUGGUACAUUTT against Rapgef3	0.352
GGUGAACUUCUUUGGUGCATT against Hsd11b2	0.0519
ACCUGUGAUGGUGGAGACUTT against AF067061	0.577
GCAUUGUGCUUUUGACAACTT against Abca15	-0.173
GGAACUUAUAUCUGCGCCATT against Gprin3	0.868

Sequence	z-score
GCAUAUGGAGCAACUUGCUTT against Dsg1c	-1.17
GGCUCAGAAACAACAGGCUTT against Sh2d3c	-1.19
GGGUAUCAGUGCCUUCCUGTT against Acads	-1.05
GGCUGUGGUAGAAAAGCUGTT against Hspg2	-1.65
GGACAAGUGCCUCUCACCATT against Glis2	-3.25 (active)
GUUUUUCAUACAGUAGUAGTT against Vmn1r27	0.42
CCAAAUAUGUACUUCAUGGTT against Adipor1	-0.147
GGCGAAUUGAAGGAGACCATT against Tmod3	2.54 (active)
CCUACAACAGAUGUGCAGCTT against Fam222b	-1.82
GGCAACAAAUCAAAGCAGCTT against Anxa7	1.4
GCCUUAGGGAGUGUUAAAATT against Spink8	-0.304
CCAUCUAGUGCUGUAUUUCTT against Rnf215	0.67
GGACGACUGGAAGUUUUCUTT against 5830411N06Rik	3.95 (active)
CGACCUACUUGGGAUGAUGTT against Pea15b	0.683
GGCAGGAGAAAGGCCUUUUTT against Olfr535	0.123
GGAAAGAUUGUACCAGUUGTT against Cmpk1	2.58 (active)
CGUAGAAGUUGAUGAGUCATT against Numb	-1.05
GGAAUACGUAUACUUCAGCTT against Dipk1c	0.495
GGGAUCGUCCAGAUCUAAUTT against Apobec3	-0.982
GGUGCUGUGUGAGCUUUCATT against Zfp85os	-1.47
